Test [1] has as its system Human papillomavirus type 1a protein E7 (residues 44-93). Briefly: small molecules binding HPV E7 44-93 – biochemical, small-molecule microarray, residues 44-93, 635 nm fluorescence, primary screen (AID 1108).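 Also: E7 fragment applied at 1 µg/mL in TBST for 1 h at 4 C; score combines spot fluorescence with its signal to noise ratio.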 The settings on record: fluorescence 635 nm, higher = more signal.
The nature of test [2]: hepatitis C replication reporter changes, two-sided – Huh7 cells, luciferase reporter, HCV replication inhibitor project, primary screen (AID 1109).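 Also: huh7 hepatoma cells harbouring a luciferase neomycin HCV replicon reporter; luciferase luminescence as measure of HCV replicon replication; test concentration not given here.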 As to conditions: Huh7 HCV replicon luciferase reporter, 48 h; higher = more signal.
Test [3] has as its target Left-right determination factor 2 (Homo sapiens) (UniProt O00292). Briefly: small molecules binding LEFTY2 protein – biochemical, small-molecule microarray, 635 nm fluorescence scan, primary screen (AID 1110). The settings on record: higher = more signal.
In test [4] the target is Calmodulin-1 (Homo sapiens) (UniProt P0DP23). Nature of the test: small molecules binding calmodulin-1 with EGTA – biochemical, small-molecule microarray, Cy5-labelled CALM1, profiling panel (AID 1111).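 Also: labelled calmodulin applied in Tris saline Tween buffer holding calcium plus EGTA and DTT.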 The settings on record: Cy5-CALM1 binding fluorescence, higher = more signal.
Test [5] has the same target. Briefly: small molecules binding Ca-loaded calmodulin-1 – biochemical, small-molecule microarray, Cy5-labelled CALM1, plus calcium, artefact control for SMM control-protein annotation, profiling panel (AID 1112).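 Also: score merges spot fluorescence with signal to noise from triplicate slides.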 The settings on record: Cy5-CALM1 binding fluorescence, higher = more signal.
Test [6] is described as follows: probe aWnt5a binding to arrayed compounds – biochemical, biotinylated probe, 635/667 nm fluorescence, primary screen (AID 1113).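 Also: score merges 667 nm fluorescence intensity with signal-to-noise per printed feature.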 As to conditions: small-molecule microarray, higher = more signal.
Test [7] in a line: probe aShh binding to arrayed compounds – biochemical, biotinylated probe, 635/667 nm fluorescence, primary screen (AID 1114).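 Also: probe is biotin-labelled aShh protein from a stem cell growth factor screen; measures binding of labelled protein to compounds printed on the slide; score merges feature fluorescence at 667 nm with signal-to-noise.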 As to conditions: small-molecule microarray, higher = more signal.
Test [8] in a line: probe aNog binding to arrayed compounds – biochemical, biotinylated probe, 635/667 nm fluorescence, primary screen (AID 1115).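 Also: probe is biotinylated aNog protein used at 0.15 µg/mL for 1 h at 4 C; z-score combines 667 nm fluorescence of each spot with its signal to noise.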 The settings on record: small-molecule microarray, higher = more signal.
The target in test [9] is Torsin-1A-interacting protein 1 (Homo sapiens) (UniProt Q5JTV8). Briefly: compound microarray binding of lysate hLAP1 – cell lysate, small-molecule microarray, COS7 lysate, 635/667 nm fluorescence, primary screen (AID 1116). As to conditions: 635 nm fluorescence, higher = more signal.
Chain of Torsin-1A-interacting protein 1 (Homo sapiens) (Q5JTV8 whole entry, looked up): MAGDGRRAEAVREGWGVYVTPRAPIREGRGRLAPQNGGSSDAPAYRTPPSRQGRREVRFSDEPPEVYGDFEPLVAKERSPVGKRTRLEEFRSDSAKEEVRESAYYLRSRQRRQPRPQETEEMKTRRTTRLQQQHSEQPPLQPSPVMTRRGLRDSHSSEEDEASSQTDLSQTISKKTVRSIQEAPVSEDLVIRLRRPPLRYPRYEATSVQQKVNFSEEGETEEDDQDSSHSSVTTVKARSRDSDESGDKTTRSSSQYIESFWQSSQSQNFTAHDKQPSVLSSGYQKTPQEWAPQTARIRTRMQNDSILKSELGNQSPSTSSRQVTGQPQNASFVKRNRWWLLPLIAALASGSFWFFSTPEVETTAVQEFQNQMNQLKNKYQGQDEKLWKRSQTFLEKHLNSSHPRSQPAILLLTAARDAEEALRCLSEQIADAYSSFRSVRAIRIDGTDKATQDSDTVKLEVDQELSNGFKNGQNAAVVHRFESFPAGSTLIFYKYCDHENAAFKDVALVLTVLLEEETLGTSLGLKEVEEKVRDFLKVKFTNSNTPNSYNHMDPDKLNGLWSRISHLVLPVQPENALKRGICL
The target of test [10] is Alpha-bungarotoxin (Bungarus multicinctus) (UniProt P60615). Nature of the test: compounds binding labelled alpha-BTX control protein – biochemical, small-molecule microarray, Alexa647 label, 635/667 nm fluorescence, artefact control for SMM control protein annotation, profiling panel (AID 1117). The settings on record: alpha-BTX-A647 binding fluorescence, higher = more signal.
Chain of Alpha-bungarotoxin (Bungarus multicinctus) (P60615 whole entry, looked up): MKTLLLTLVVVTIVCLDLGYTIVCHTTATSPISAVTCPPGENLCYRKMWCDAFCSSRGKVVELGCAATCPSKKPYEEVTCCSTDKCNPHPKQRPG

For test [11], the target named is Albumin (Bos taurus) (UniProt P02769). Briefly: compounds binding labelled BSA control protein – biochemical, small-molecule microarray, Alexa647 label, 635/667 nm fluorescence, artefact control for SMM control protein annotation, profiling panel (AID 1118).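 Also: score merges 667 nm emission intensity and signal-to-noise per printed compound spot.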 As to conditions: BSA-A647 binding, fluorescence 635 nm, higher = more signal.
Chain of Albumin (Bos taurus) (P02769 whole entry, looked up): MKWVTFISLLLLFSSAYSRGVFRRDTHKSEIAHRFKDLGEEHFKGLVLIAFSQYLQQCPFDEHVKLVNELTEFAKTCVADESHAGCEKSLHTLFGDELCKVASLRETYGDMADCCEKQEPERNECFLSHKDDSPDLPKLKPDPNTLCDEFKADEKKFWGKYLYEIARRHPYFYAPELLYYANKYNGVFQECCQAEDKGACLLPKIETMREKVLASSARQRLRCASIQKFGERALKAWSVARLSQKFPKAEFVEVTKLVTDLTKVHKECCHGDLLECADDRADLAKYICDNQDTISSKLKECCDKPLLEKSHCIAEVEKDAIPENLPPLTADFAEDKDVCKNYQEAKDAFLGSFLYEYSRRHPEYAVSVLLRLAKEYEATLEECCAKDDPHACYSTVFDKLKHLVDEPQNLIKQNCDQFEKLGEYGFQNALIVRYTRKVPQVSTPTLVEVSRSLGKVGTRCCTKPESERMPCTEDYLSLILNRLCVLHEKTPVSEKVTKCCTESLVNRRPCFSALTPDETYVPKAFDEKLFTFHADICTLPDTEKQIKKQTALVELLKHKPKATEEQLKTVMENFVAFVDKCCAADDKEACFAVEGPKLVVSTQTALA
Test [12] is described as follows: probe aXIP binding to arrayed compounds – biochemical, NeuroSMM set, 635/667 nm fluorescence, primary screen (AID 1119).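 Also: probe is the protein aXip251-270 applied at 1 µg/mL to compound-printed slides; binding of probe to printed compounds measured as 667 nm fluorescence plus signal to noise.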 The settings on record: small-molecule microarray, higher = more signal, called active from +8 up or from −8 down.
A short description of test [13]: probe aNOTCH3 binding on compound microarray – biochemical, small-molecule microarray, 635/667 nm fluorescence, primary screen (AID 1120).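 Also: probe is a biotin-tagged antibody raised against NOTCH3 rather than NOTCH3 protein; score merges spot fluorescence near 667 nm with spot signal to noise.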 The settings on record: higher = more signal.
Test [14] in a line: probe aNOTCH2 binding on compound microarray – biochemical, small-molecule microarray, 635/667 nm fluorescence, primary screen (AID 1121).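 Also: score merges feature fluorescence read at 667 nm with its signal to noise.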 As to conditions: higher = more signal.
Test [15] addresses Carbonic anhydrase 2 (Homo sapiens) (UniProt P00918). Briefly: compounds binding carbonic anhydrase 2 – biochemical, small-molecule microarray, Alexa647-labelled CAII, profiling panel (AID 1122). The settings on record: CAII-A647 binding fluorescence, higher = more signal.
The nature of test [16]: COS7 lysate on small-molecule microarray, probe aHis, 635 nm (AID 1123).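 Also: z-score combines 667nm fluorescence intensity with signal-to-noise per printed compound spot.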 The settings on record: COS7 cell lysate, fluorescence, higher = more signal.
The nature of test [17]: probe aLAP1 signal on lysate-treated microarray – cell lysate, small-molecule microarray, COS7 lysate, primary screen (AID 1124).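 Also: lysate comes from COS7 cells expressing LAP1 and is applied at 0.3 µg/mL; score merges spot fluorescence near 667 nm with signal-to-noise over triplicate slides.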 As to conditions: probe aLAP1, fluorescence, higher = more signal.
In test [18] the test system is Sam68 (KHDRBS1). Nature of the test: compounds binding KHDRBS1 protein – biochemical, small-molecule microarray, 635 nm fluorescence, primary screen (AID 1125).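 Also: score merges 667 nm channel intensity with signal to noise over triplicate slides.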 The settings on record: higher = more signal.
For test [19], the system named is Chordin-like protein 2 (CHRDL2). Nature of the test: compounds binding chordin-like 2 – biochemical, small-molecule microarray, 635 nm fluorescence, primary screen (AID 1126).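 Also: printed compound slides probed with Chrdl2 protein at 4 µg/mL for 1 h at 4 C; score merges 667 nm emission intensity with signal to noise over three replicate slides.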 As to conditions: fluorescence 635 nm, higher = more signal.
In test [20] the target is Concanavalin-A (Canavalia ensiformis) (UniProt P02866). Nature of the test: compounds binding concanavalin A lectin – biochemical, small-molecule microarray, Alexa647 label, 635 nm, artefact control for SMM control protein annotation, primary screen (AID 1127).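 Also: z combines 667 nm emission intensity with signal-to-noise across three replicate slides.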 The settings on record: ConA-A647 binding fluorescence, higher = more signal.
Chain of Concanavalin-A (Canavalia ensiformis) (P02866 whole entry, looked up): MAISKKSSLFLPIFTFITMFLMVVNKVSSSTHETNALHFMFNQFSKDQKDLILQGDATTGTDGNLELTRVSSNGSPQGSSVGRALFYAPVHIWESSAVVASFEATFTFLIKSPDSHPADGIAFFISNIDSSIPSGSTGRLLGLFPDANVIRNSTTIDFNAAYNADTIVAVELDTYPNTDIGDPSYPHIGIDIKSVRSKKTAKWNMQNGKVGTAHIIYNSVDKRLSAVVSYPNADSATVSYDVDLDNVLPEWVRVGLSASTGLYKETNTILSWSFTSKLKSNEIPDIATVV

Calls of active or inactive are those of the source.

Chain of Left-right determination factor 2 (Homo sapiens) (O00292 whole entry, looked up): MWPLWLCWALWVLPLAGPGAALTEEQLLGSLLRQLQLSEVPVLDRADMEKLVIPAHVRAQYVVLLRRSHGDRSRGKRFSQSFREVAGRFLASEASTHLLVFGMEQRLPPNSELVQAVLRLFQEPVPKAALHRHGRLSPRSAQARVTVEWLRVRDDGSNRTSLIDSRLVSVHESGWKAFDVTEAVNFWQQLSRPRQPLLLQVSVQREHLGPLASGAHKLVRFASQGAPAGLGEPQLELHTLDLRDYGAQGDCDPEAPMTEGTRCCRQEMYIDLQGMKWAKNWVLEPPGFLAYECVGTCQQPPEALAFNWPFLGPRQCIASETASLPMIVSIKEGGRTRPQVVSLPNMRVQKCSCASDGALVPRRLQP

For the molecule `COCCOC(=O)N1C(=O)[C@@]2(c3cc(C#CCNC(N)=O)ccc31)[C@H](C(=O)N1CCCCCCC1)[C@H]1C(=O)O[C@H](c3ccccc3)[C@H](c3ccccc3)N1[C@@H]2c1ccccc1OCCO`, the composite z-score worked out at 1.32 in test [1]; 1.09 in [3]; 0.886 in test [4]; 0.632 in test [5]; 0.193 in test [6]; 0.46 in test [7]. The composite z-score amounted to 0.878 in test [8]; 0.845 in test [9]; 0.48 in [10]; 0.328 in [11]; 0.555 in [13]; 0.0231 in test [14]. Moreover, the composite z-score in test [15] came to 0.171; in [16], 0.963; in test [17], 0.417; in test [18], 1.14; in test [19], 0.573; in test [20], 1.08. In test [2], the z-score is -2.1. For the same molecule, the composite Z-score in test [12] was 1.01 (inactive).
Regarding `COc1cccc([C@@H]2[C@@H](C)CC[C@H]3C(=O)N4[C@H](c5cccc(OC)c5)[C@@H](C)CC[C@H]4C(=O)N23)c1`, the composite z-score is 0.27 in test [1]; 0.767 in test [3]; -0.2 in test [4]; -0.781 in [5]; -0.0853 in test [6]; -0.2 in test [7]. Besides, the composite z-score was -0.0611 in test [8]; 0.37 in test [9]; 0.452 in test [10]; 0.447 in [11]; 0.0193 in test [13]; -0.0262 in test [14]. The composite z-score in test [15] amounted to 0.35; in test [16], 0.69; in test [17] it was 1.06; in test [18], 0.656; in [19], 0.811; in test [20] it was 0.0858. Moreover, the z-score in test [2] came out at 0.533. The composite Z-score in test [12] was -0.155 (inactive).
Take `C=C(CCCC)C(=O)CC[C@@H](OC(C)=O)c1ccccc1OCCO`: the composite z-score in test [1] is -1.03; in [3], -0.941; in [4], -0.923; in test [5] it was -1.13; in test [6], -0.154; in [7] it was 0.0278. For the same molecule, the composite z-score in [8] is -0.618; in test [9], -0.572; in test [10], -1.31; in test [11], -0.993; in test [13], -0.13; in test [14] it was -0.117. The composite z-score in test [15] was 0.638; in [16], -0.429; in test [17] it was 1.23; in test [18] it was -0.665; in [19] it was -0.646; in [20] it was -1.43. The z-score in test [2] is -3.42. For the same molecule, the composite Z-score in test [12] is 2.25 (inactive).
In the case of `CCOC(=O)C1=CC[C@@H](c2ccc(-c3ccc(OCc4ccccc4)cc3)c(OC)c2)N(S(=O)(=O)c2ccc(C)cc2)[C@H]1c1ccccc1`, the composite z-score was 1.39 in test [1]; 0.4 in test [3]; 1.64 in test [4]; 0.126 in test [5]; 0.0279 in [6]; -0.0171 in test [7]. For the same molecule, the composite z-score was -0.226 in test [8]; 0.373 in [9]; 1.27 in test [10]; 0.713 in test [11]; 0.349 in test [13]; -0.146 in test [14]. In addition, the composite z-score in test [15] was determined as 0.469; in test [16], 1.64; in [17] it was 0.87; in test [18], 1.24; in [19], 0.0693; in [20], 1.13. In test [2], this molecule had a z-score of -1.76. In addition, in test [12], the composite Z-score was 1.53 (inactive).
Take `CN(C)CCCC[C@@H]1NC(=O)[C@@H]2C[C@H](C(=O)O)[C@H](c3ccc(O)cc3)N2C1=O`: the composite z-score in test [1] is 0.668; in [3], 1.15; in test [4], -0.0922; in test [5], -0.0146; in [6] it was 0.0078; in [7], -0.138. For the same molecule, the composite z-score in test [8] was 0.69; in test [9] it was 0.485; in [10], 1.2; in [11], -1.07; in [13], 0.237; in [14], -0.117. The composite z-score was 0.398 in test [15]; 0.917 in test [16]; 0.324 in [17]; 0.916 in test [18]; 0.917 in test [19]; 1.12 in [20]. The same molecule had a z-score in test [2] of 0.883. Also, the composite Z-score in [12] was 0.361 (inactive).

Values taken from PubChem BioAssay.
